Measurements as given in PubChem BioAssay (NCI).
The panel holds about 83,000 compounds, 20% with a hit somewhere; the sample as a whole holds those more often.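 Cells were grown in 96-well plates and exposed to the test compound at a single concentration for 48 hours; results are reported as percent growth, with values below 10 considered active.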 Activity calls are given as the source filed them.

How the values were obtained:
Test in all cases: NCI-60 one-dose screen, 48 h (100 = growth as untreated, 0 = no growth, -100 = all killed)
Conditions in all cases: 10 µM unless noted
BT-549 breast = system: BT-549 breast
MDA-MB-435 melanoma = system: MDA-MB-435 melanoma
SW-620 colon = system: SW-620 colon
MCF7 breast = system: MCF7 breast
HCT-116 colon = system: HCT-116 colon
KM12 colon = system: KM12 colon
HCC-2998 colon = system: HCC-2998 colon

Measured: growth

N#Cc1nc(-c2ccccc2)oc1S(N)(=O)=O
inactive: BT-549 breast 67.6% | MDA-MB-435 melanoma 42.5% | SW-620 colon 21.1% | MCF7 breast 30.9% | HCT-116 colon 46.8% | KM12 colon 83.9%

COc1cc(/C=C/C(=O)c2cc(OC)c(OC)c(OC)c2)ccc1OCc1ccccc1
active: MCF7 breast 8.1% | HCT-116 colon 6.71%
inactive: BT-549 breast 32% | MDA-MB-435 melanoma 45.9% | SW-620 colon 13.2% | HCC-2998 colon 44.6% | KM12 colon 11.3%

COc1ccc(NC2=C(Cl)C(=O)C(C)=C(C)C2=O)cc1OC
inactive: BT-549 breast 108% | MDA-MB-435 melanoma 103% | SW-620 colon 101% | MCF7 breast 77.8% | HCT-116 colon 96.4% | KM12 colon 55.2%

CCN1CCN(S(=O)(=O)c2oc(-c3ccc(Cl)cc3)nc2C#N)CC1
active: SW-620 colon -23.6%
inactive: BT-549 breast 93.6% | MDA-MB-435 melanoma 62.6% | MCF7 breast 31.3% | HCT-116 colon 11.6% | KM12 colon 91.7%

CC(C)Sc1nc(Nc2ccc(S(N)(=O)=O)cc2)c(C#N)c(-c2ccc(F)cc2)n1
inactive: BT-549 breast 53.3% | MDA-MB-435 melanoma 49.9% | SW-620 colon 24.3% | MCF7 breast 31.6% | HCC-2998 colon 58.8% | KM12 colon 48.8%

CCOC(=O)c1sc(NCC(=O)Nc2cccc([N+](=O)[O-])c2)c(C(=O)OCC)c1C
active: BT-549 breast -19.3% | MDA-MB-435 melanoma -82% | SW-620 colon 2.53% | HCT-116 colon 0.39%

NS(=O)(=O)c1cccc(Nc2nc(SCC(=O)c3ccc(Cl)cc3)nc3ccccc23)c1
inactive: MDA-MB-435 melanoma 77.6% | SW-620 colon 79.3% | MCF7 breast 65.6% | HCT-116 colon 76.4%

Fc1ccc(-c2nc(C(Cl)Cl)nc3cc(-c4ccccc4)nn23)cc1
inactive: BT-549 breast 52.3%
active: MDA-MB-435 melanoma 3.93% | SW-620 colon -35.7% | HCT-116 colon 5.36% | HCC-2998 colon -34.7% | KM12 colon -12%

CN1C(=S)N(C)C2C1NN=C1SC(c3ccccc3)=CC(=O)N12 (centres undefined)
inactive: BT-549 breast 98.1% | MDA-MB-435 melanoma 74.2% | SW-620 colon 105% | HCT-116 colon 98.8% | HCC-2998 colon 106%

C/C(=N/NC(N)=S)c1ccc(Nc2nc(SCC(C)C)nc(-c3ccc(F)cc3)c2C#N)cc1
inactive: BT-549 breast 55.8% | MDA-MB-435 melanoma 13.1% | HCC-2998 colon 34.8%
active: SW-620 colon 4.45% | HCT-116 colon 3.84%

COc1cc(/C=C/C(=O)c2ccc(C(F)(F)F)cc2)ccc1Oc1nc(NCCO)nc(N2CCOCC2)n1
active: SW-620 colon -3.75% | HCT-116 colon -18.5%
inactive: BT-549 breast 92.9% | MDA-MB-435 melanoma 78.9% | MCF7 breast 17% | KM12 colon 62.4%

Cc1ccc(CNS(=O)(=O)/N=C2\NC(=O)NC2=C(Cl)Cl)cc1
active: BT-549 breast -8.68% | HCT-116 colon 9.17%
inactive: MDA-MB-435 melanoma 47.7% | SW-620 colon 32.4% | MCF7 breast 17.2% | KM12 colon 24%

Cc1ccc(C(=O)Nc2cccc(C(F)(F)F)c2)cc1Nc1nc(-c2cnccn2)nc2c1cnn2C
inactive: BT-549 breast 143% | MDA-MB-435 melanoma 35.9% | SW-620 colon 58.4% | MCF7 breast 73.2% | HCT-116 colon 35.6% | KM12 colon 56.6%

O=C(CSc1nccc(=O)[nH]1)Nc1ccc(-c2nc3ccccc3[nH]2)cc1
inactive: BT-549 breast 103% | MDA-MB-435 melanoma 111% | SW-620 colon 116% | HCT-116 colon 106% | HCC-2998 colon 116%

COc1ccccc1C(=O)CSc1nc(Nc2ccc(S(N)(=O)=O)cc2)c2ccccc2n1
inactive: BT-549 breast 111% | MDA-MB-435 melanoma 90.4% | SW-620 colon 98.1% | HCT-116 colon 77% | HCC-2998 colon 103% | KM12 colon 78.4%

C=C1CC[C@H]2[C@@](C)(CCC3OC(c4ccc(OCc5cn(C6CC(OC(C)=O)C(OC(C)=O)C(COC(C)=O)O6)nn5)cc4)OC[C@]32C)[C@@H]1/C=C/C1=CCOC1=O (some centres undefined)
inactive: BT-549 breast 61.2% | MDA-MB-435 melanoma 85.4% | SW-620 colon 96.1% | HCT-116 colon 48.3% | HCC-2998 colon 100% | KM12 colon 86.3%

CC(C)(C)Nc1nc2c(OCCc3ccccc3)cccn2c1-c1ccccc1Cl
inactive: BT-549 breast 24% | SW-620 colon 11.5%
active: MDA-MB-435 melanoma 7.76% | HCT-116 colon 2.39% | HCC-2998 colon -0.61% | KM12 colon 4.49%

NS(=O)(=O)c1ccc(Nc2nc(SCC(=O)c3ccc(Cl)cc3)nc3ccccc23)cc1
inactive: BT-549 breast 112% | MDA-MB-435 melanoma 97.5% | SW-620 colon 93.3% | HCT-116 colon 101%

CN(C)CCCOc1c2ccccc2nc2c1oc1ccc(Cl)cc12
active: MDA-MB-435 melanoma -19.8% | SW-620 colon -3.7% | KM12 colon 1.62%
inactive: BT-549 breast 19.2% | HCT-116 colon 10.9% | HCC-2998 colon 11.1%

COc1ccc(Cc2nn(CC(=O)N/N=C/c3ccc(Cl)cc3)c(=O)c3c(C)noc23)cc1
inactive: BT-549 breast 93.9% | MDA-MB-435 melanoma 94.5% | SW-620 colon 69% | MCF7 breast 83.5% | HCT-116 colon 36.4% | KM12 colon 85.9%

O=C1Nc2ccccc2Oc2ccc(S(=O)(=O)CC3CO3)cc21 (centres undefined)
inactive: BT-549 breast 25% | MDA-MB-435 melanoma 46.3% | SW-620 colon 17.9% | HCT-116 colon 46.3% | HCC-2998 colon 71.9%

CN(C)CCCOc1c2ccc(Cl)cc2nc2c1oc1ccccc12
active: BT-549 breast 8.05% | MDA-MB-435 melanoma -51.9% | SW-620 colon 9.59% | HCT-116 colon 1.47% | HCC-2998 colon -58.1%

CCOC(=O)c1c(Nc2ccccc2)nn2c(N)c(C#N)c(-c3ccccc3)nc12
inactive: BT-549 breast 95% | MDA-MB-435 melanoma 75.3% | SW-620 colon 81.6% | HCT-116 colon 78.3% | HCC-2998 colon 97% | KM12 colon 77.7%

CC1=C(C)C(=O)C(Nc2cccc(C(F)(F)F)c2)=C(Cl)C1=O
inactive: BT-549 breast 121% | MDA-MB-435 melanoma 98.5% | SW-620 colon 17.1% | HCT-116 colon 33.9% | KM12 colon 67.2%

CN1CCN(Cc2ccc(NC(=O)c3cncc(C#Cc4cnc5[nH]ncc5c4)c3)cc2C(F)(F)F)CC1
active: MDA-MB-435 melanoma 8.99% | KM12 colon 6.81%
inactive: BT-549 breast 73.3% | SW-620 colon 11.5% | HCT-116 colon 12.4% | HCC-2998 colon 45.7%

O=C(Nc1nc2ccc(O)cc2s1)c1cccc(C(F)(F)F)c1
inactive: BT-549 breast 84.4% | MDA-MB-435 melanoma 44.7% | SW-620 colon 52.1% | HCT-116 colon 57.6%

CC(C)(C)Nc1nc2c(OCCc3ccccc3)cccn2c1-c1ccc(Cl)cc1
active: HCT-116 colon 8.63%
inactive: BT-549 breast 47.7% | MDA-MB-435 melanoma 19.2% | SW-620 colon 41% | HCC-2998 colon 24.7% | KM12 colon 32.7%

CNC(=O)c1cc(-c2ccc(NC(=O)Nc3ccc(N4CCOCC4)c(C(F)(F)F)c3)cc2)nc2cccnc12
inactive: BT-549 breast 84.8% | MDA-MB-435 melanoma 72.6% | SW-620 colon 72.3% | HCT-116 colon 52.3% | HCC-2998 colon 79.9%

COc1cc(OC)c(C2C(Cl)C(=O)N2Nc2ncnc3ccccc23)cc1OC (centres undefined)
inactive: BT-549 breast 89.6% | MDA-MB-435 melanoma 96.2% | SW-620 colon 108% | HCT-116 colon 96.5% | KM12 colon 101%

N#Cc1nc(-c2ccccc2)oc1S(=O)(=O)N1CCN(CCc2ccccn2)CC1
inactive: BT-549 breast 107% | MDA-MB-435 melanoma 22.9% | HCT-116 colon 11.9% | HCC-2998 colon 114% | KM12 colon 84.1%
active: SW-620 colon -24.2%

COC(=O)C(Cc1ccccc1)NS(=O)(=O)/N=C1\NC(=O)NC1=C(Cl)Cl (centres undefined)
active: KM12 colon 9.49%
inactive: BT-549 breast 95.6% | MDA-MB-435 melanoma 105% | SW-620 colon 98.9% | HCT-116 colon 77.3%

COc1ccc(/C=N/Nc2ccnc3cc(Cl)ccc23)cc1Cl
active: BT-549 breast -79.8% | MDA-MB-435 melanoma -84.1% | SW-620 colon -89% | HCT-116 colon -89.4% | HCC-2998 colon -39.9% | KM12 colon -88.6%

CSCCC(C(=O)O)N1C(=O)/C(=C/c2ccc(O)c(O)c2)SC1=S (centres undefined)
inactive: BT-549 breast 110% | MDA-MB-435 melanoma 102% | SW-620 colon 102% | HCT-116 colon 99.5% | HCC-2998 colon 108%

C/C(=C(/c1ccc(Cl)cc1)c1ccc(OCCN)cc1)c1ccc(C)cc1
inactive: BT-549 breast 117% | MDA-MB-435 melanoma 97.3% | SW-620 colon 93.5% | HCT-116 colon 101% | HCC-2998 colon 111% | KM12 colon 103%

COc1ccc([C@@H]2c3[nH]c4ccccc4c3CC3C(=O)N(C4CCN(Cc5c(F)cccc5F)CC4)CC(=O)N32)c(OC)c1 (some centres undefined)
active: HCT-116 colon -15.2% [5.26 µM]
inactive: BT-549 breast 30.4% [5.26 µM] | MDA-MB-435 melanoma 60% [5.26 µM] | SW-620 colon 64.6% [5.26 µM]

OC1CCN(CCCOc2c3ccccc3nc3c2oc2ccccc23)CC1
active: BT-549 breast 7.19% | MDA-MB-435 melanoma -10.5% | SW-620 colon 1.37% | HCT-116 colon 3.79% | KM12 colon 5.22%

CN(C)c1ccc(/C=c2\sc3nc4ccccc4n3c2=O)cc1
inactive: BT-549 breast 118% | MDA-MB-435 melanoma 101% | SW-620 colon 102% | HCT-116 colon 105% | HCC-2998 colon 107% | KM12 colon 104%

[Cl][Ru].c1ccc(-c2cccc(-c3ccccn3)n2)nc1.c1ccc(-c2ccnc3c2ccc2c(-c4ccccc4)ccnc23)cc1
active: BT-549 breast 7.88% | KM12 colon 8.28%
inactive: MDA-MB-435 melanoma 10.5% | SW-620 colon 40.2% | HCT-116 colon 36.9% | HCC-2998 colon 31.3%

O=C(CCN1C(=O)/C(=C/c2ccccc2F)SC1=S)N1CCOCC1
inactive: BT-549 breast 108% | MDA-MB-435 melanoma 80.8% | SW-620 colon 58.8% | HCT-116 colon 81.9% | HCC-2998 colon 115% | KM12 colon 80.8%

Cc1c(Nc2nnc(SCC(=O)Nc3sc4c(c3C#N)CCCC4)s2)c(=O)n(-c2ccccc2)n1C
inactive: BT-549 breast 113% | MDA-MB-435 melanoma 104% | SW-620 colon 103% | HCT-116 colon 102% | KM12 colon 98%

O=C(c1ccc(Cl)cc1)C1[C@H](c2ccc(Cl)cc2)[C@@H](c2ccccc2)NC12C(=O)Nc1ccc(Br)cc12 (some centres undefined)
inactive: BT-549 breast 61.4% | MDA-MB-435 melanoma 34.8% | SW-620 colon 36.3% | HCT-116 colon 13.2% | KM12 colon 15.3%
